# Shown are actives, neighbours in structure and some others; about 3.9% of the full set was active somewhere.
# C8 TRAIL sens = sensitizes caspase-8 expressing cells to TRAIL; NB7+C8 cells + TRAIL, ATPlite viability luminescence; inhibition (viability loss, TRAIL sensitization), % at 10 µM; hit rate 1% among 360,000; AID 624354;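 active means compounds causing at least 50% loss of cell viability in the single-dose screen, relative to plate controls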
# HIF-2a inh = blocks HIF-2a reporter activity | 786-0 RCC cells HIF-2a reporter, luciferase luminescence, overnight | inhibition, % at 18.8 µM | hit rate 0.72% among 360,000;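 active means inhibition of the luminescence signal of 40% or more relative to plate controls, in a single-dose primary screen at 18.75 µM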
# aSyn 5UTR inh = MLPCN primary screen, SNCA 5' untranslated region; alpha-synuclein 5'UTR reporter, inhibitor activity; hit rate 0.82% among 300,000; AID 1813; inhibition, % (tested at 7.5 µM); in the data active means inhibition above about 60%; inconclusive means no clear call, values can overlap the other calls;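 further: H4 neuroglioblastoma cells stably carrying SNCA 5'UTR luciferase fusion; 0% = DMSO wells and 100% = positive control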
# TROY signal inh = inhibitors of TROY-dependent NF-kB signaling; AID 1347056; hit rate 0.98% among 360,000; inhibition, % at 10 µM; Q293 LMP1-TROYcd NF-kB luciferase reporter, 4 h;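 active means compounds whose plate-normalised and pattern-corrected inhibition of the luciferase reporter signal at the single screening dose is 50% or more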
# HSP90 refold inh = inhibitors of HSP90 luciferase refolding in rabbit reticulocyte lysate | luciferase refolding luminescence, 3 h | inhibition, % at 5.6 µM | hit rate 0.91% among 290,000;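 active means inhibition above the screen-wide mean plus 3 SD, computed separately per campaign, cut at about 16% in these data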;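 further: 0% = DMSO wells and 100% = 60 µM geldanamycin wells; inhibitors lower the luminescence because luciferase stays unfolded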
# TWEAK-Fn14 inh = inhibitors of TWEAK-Fn14 interaction signaling; TWEAK-stimulated Fn14 reporter cells, luciferase luminescence, 8 h; hit rate 2% among 360,000; AID 1159606; inhibition, % at 10 µM; in the data active means inhibition above about 50%
# * = called active by the depositor; ? = inconclusive; . = no result given.
SMILES,C8 TRAIL sens,HIF-2a inh,aSyn 5UTR inh,TROY signal inh,HSP90 refold inh,TWEAK-Fn14 inh
CC(C)(C)OC(=O)N1CCC[C@@H]1C(=O)NCc1ccccc1Cl,11,11,.,-15,.,18
Nc1sccc1C(=O)NC1CC1,10,6,.,.,.,.
CC(/C=C1\SC(=S)N(CCCC(=O)Nc2ccc(C(=O)O)cc2)C1=O)=C\c1ccccc1,1,-78,5,-3,3,50*
COCCn1c(C)cc(C(=O)CSc2nc3ccccc3c(=O)[nH]2)c1C,18,-179,-152,5,-5,69*
O=C(C(=O)N(Cc1ccccc1)Cc1ccccc1)c1c(-c2ccccc2)[nH]c2ccccc12,24,-23,.,17,.,52*
COc1ccc2sc3c(=O)[nH]c4ccccc4c3c2c1,10,17,63*,9,1,46
CCC(=O)NC(c1ccco1)c1cc(Cl)c2cccnc2c1O (configuration not stated),26,1,100*,15,8,22
O=C(Nc1cccc(-c2nc3ncccc3o2)c1)c1sc2cc(Cl)ccc2c1Cl,16,-202,-19,-56,0,-25
COc1ccc(-c2csc(NC(=O)c3c(C)noc3C)n2)cc1F,-7,-56,.,77*,.,20
CC(C)(C)S(=O)N1Cc2cc(C(=O)NCC(F)(F)F)nc(-c3cccc(-c4cccc(F)c4)c3)c2[C@@H]1CCO (some centres not stated),-12,15,.,7,.,53*
CC(C)(C)S(=O)(=O)N1C[C@H]2CC/C=C\C/C(c3ccccc3)=C\2[C@@H]1CCO,-8,4,.,13,.,-5
CCCN1C/C(=C/c2ccc3c(c2)OCO3)C(=O)/C(=C/c2ccc3c(c2)OCO3)C1,-9,89*,-105,-9,-4,19
O=C(NCCCn1ccnc1)c1sc2cc([N+](=O)[O-])ccc2c1Cl,18,-109,.,-39,.,-40
COc1ccc(Cl)cc1-c1cc(C(=O)NCc2cccc(C(F)(F)F)c2)[nH]n1,-4,-7,.,17,.,17
O=C1C(SCCO)=C(SCCO)C(=O)c2ccccc21,24,97*,.,32,.,76*
O=C(N/N=C/c1ccc(Cl)c([N+](=O)[O-])c1)c1cc(-c2ccc3c4c(cccc24)CC3)n[nH]1,10,10,12,6,0,64*
N/C(=N\OC(=O)c1ccccc1)c1ccn[nH]1,56*,-172,-30,6,6,35
O=c1c2ccccc2nc(N/N=C/c2c(O)ccc3ccccc23)n1O,71*,-193,82*,2,2,24
COCCN(CCOC)Cc1cc(=O)oc2ccc3ccccc3c12,22,10,.,11,.,-38
CCN1CCN(CCNC(=O)c2ccc(/C=C3\Sc4ccccc4N(Cc4ccccc4F)C3=O)cc2)CC1,25,-3,-19,65*,4,-66
CCOC(=O)C1(CCOc2ccccc2)CCN(Cc2cccc(OCCO)c2)CC1,-5,-17,-9,51*,-2,-1
O=C(NNc1ccccc1Br)C(O)(c1cccc(C(F)(F)F)c1)c1cccc(C(F)(F)F)c1,24,24,24,57*,4,73*
Cc1cccc(Oc2cc(NC(=O)c3ccccc3)cc([N+](=O)[O-])c2)c1,9,-5,-2,57*,-1,59*
COC(=O)c1ccc(NC(=O)c2ccc[n+]([O-])c2)cc1,8,3,-19,2,1,87*
CCCCCCCCN1C(=O)[C@H](CC(=O)N2CCCCC2)C[C@@]2(C(=O)OC)CCCCC=C12,6,3,.,2,.,12
SMILES,C8 TRAIL sens,HIF-2a inh,aSyn 5UTR inh,TROY signal inh,HSP90 refold inh,TWEAK-Fn14 inh
COc1ccc(C(C(=O)NC2CCCC2)n2c(Cc3cc(F)cc(F)c3)nc3ccccc32)cc1 (configuration not stated),-19,-8,.,.,.,.
CCOc1ccc(CNC(=O)C2CCN(S(=O)(=O)N3CCC(C)CC3)CC2)cc1OC,11,3,.,-2,.,-19
CCn1c(SCC(=O)N2CCN(c3ccccc3)CC2)nnc1-c1cc2cc(Cl)ccc2o1,9,6,14,59*,-3,47
CC(C)(C)c1ccc(/C=C/C(=O)c2ccc(NC3=NCCCS3)cc2)cc1,13,2,-107,10,5,61*
O=C(COC(=O)c1ccc2c(c1)OCCO2)NCCC1=CCCCC1,-7,-49,-47,37,0,96*
COc1ccc2c(c1OC)C(=O)N(c1cccc(C)c1)C2,65*,-153,-114,-31,-2,20
O=C(N/N=C(\c1ccccc1)c1cccnc1)c1cccc(F)c1,25,3,80*,-51,3,0
CCC(=O)N1CCN(c2ccc(NC(=O)c3ccco3)cc2Cl)CC1,-10,-46,-43,-19,1,-36
CCCC(=O)Nc1ccc(S(=O)(=O)Nc2cc(C)nc(C)n2)cc1,-11,11,5,-5,3,-23
COc1cc(OC)nc(Nc2nc(C(N)Cc3ccc(F)cc3)cs2)n1 (configuration not stated),38,15,.,-9,.,-11
O=C(O)/C=C/c1cn(Cc2ccccc2)nc1-c1ccccc1,-14,9,17,-10,-1,-9
c1ccc(CNc2ccc(N3CCOCC3)cc2)cc1,-1,-166,.,65*,.,32
Cc1[nH]c(N=Nc2ccccc2)nc1N=Nc1ccccc1,14,-157,63*,-43,-1,5
Cc1cc(N2CCN(C(c3ccnc4ccccc34)c3nnnn3-c3c(C)cccc3C)CC2)c2ccccc2n1 (configuration not stated),16,-7,.,-19,.,1
Cn1c(CC(=O)Nc2ccc(Cl)c(Cl)c2)nnc1SCC(=O)N1CCN(c2ccccc2)CC1,1,3,15,29,1,51*
OC[C@H]1O[C@H](c2nc(-c3nc(-c4cccc(-n5cccc5)c4)no3)cs2)C[C@@H]1O,21,-166,.,19,.,0
C[C@H]1CCC[C@]2(C)C[C@H]3OC(=O)C(CN4CCCCCC4)[C@H]3C=C12 (some centres not stated),15,-5,-25,-2,-1,73*
C[C@@H]1CN([C@H](C)CO)C(=O)CCCn2cc(nn2)CO[C@H]1CN(C)C(=O)Nc1ccc(-c2cccs2)cc1,-5,-15,.,-26,.,-25

# Source: PubChem (several laboratories)
